Test results taken from PubChem BioAssay AID1159580 (chemical genetic matrix, 2015).
Where “and” joins values, the source holds several entries; their conditions need not be identical. Equal values may be shown once. Hit rate of the full screen: of about 5,500 compounds, about 2,000 (36%) were called active. Roughly 18% stayed inconclusive and do not appear here. Rule as the data show it: active = normalized growth mostly below about 0.91 (no sharp cut-off); inconclusive = no clear call, values can overlap the other calls; inactive = mostly above about 0.92. This is one part of the list.

Assay: chemical genetic growth profiling, strain panel (AID 1159580);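 also: tested at 20 µM; growth read once vehicle control cultures reached saturation at 30 °C; 1 = growth at the plate median or of vehicle wells; lower values mean less growth of the strain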
Conditions: S. cerevisiae deletion strains, growth OD

Measured: normalized growth

COc1ccc(Cl)cc1C(=O)NCCc1ccc(S(=O)(=O)NC(=O)NC2CCCCC2)cc1
inactive: locus YAL013W, strain DEP1, active compounds read low 0.982 | locus YAL021C, strain ccr4, active compounds read low 1.01 | locus YAL026C, strain drs2, active compounds read low 1 | locus YAL030W, strain snc1, active compounds read low 1 | locus YAL040C, strain CLN3, active compounds read low 0.984 | locus YBL061C, strain skt5, active compounds read low 1 | locus YBR009C, strain hhf1, active compounds read low 0.993 | locus YBR021W, strain FUR4, active compounds read low 1.03 | locus YBR023C, strain chs3, active compounds read low 1 | locus YBR171W, strain sec66, active compounds read low 1.01 | locus YBR229C, strain ROT2, active compounds read low 0.956 | locus YBR231C, strain swc5, active compounds read low 0.997 | locus YBR279W, strain paf1, active compounds read low 1.01 | locus YCL011C, strain gbp2, active compounds read low 1.01 | locus YCL016C, strain dcc1, active compounds read low 0.992 | locus YCL029C, strain bik1, active compounds read low 0.99 | locus YCL061C, strain MRC1 (second series), active compounds read low 1 | locus YCL061C, strain MRC1, active compounds read low 1 | locus YCL069W, strain vba3, active compounds read low 1 | locus YCR088W, strain abp1, active compounds read low 1.01 | locus YDL005C, strain med2, active compounds read low 1.01 | locus YDL035C, strain GPR1, active compounds read low 0.973 | locus YDL040C, strain nat1, active compounds read low 1 | locus YDL074C, strain BRE1, active compounds read low 0.909 | locus YDL101C, strain DUN1, active compounds read low 0.978 | locus YDL134C, strain PPH21, active compounds read low 0.976 | locus YDL185W, strain tfp1, active compounds read low 0.959 | locus YDL192W, strain arf1, active compounds read low 0.997 | locus YDR001C, strain nth1, active compounds read low 1 | locus YDR069C, strain doa4, active compounds read low 1.01 | locus YDR101C, strain arx1, active compounds read low 1.01 | locus YDR137W, strain rgp1, active compounds read low 0.973 | locus YDR150W, strain NUM1, active compounds read low 0.971 | locus YDR159W, strain sac3, active compounds read low 1.01 | locus YDR162C, strain NBP2, active compounds read low 0.903 | locus YDR195W, strain ref2 0.927 | locus YDR297W, strain sur2, active compounds read low 1 | locus YDR318W, strain mcm21, active compounds read low 1.02 | locus YDR334W, strain swr1, active compounds read low 0.993 | locus YDR335W, strain msn5, active compounds read low 1.01 | locus YDR363W, strain ESC2, active compounds read low 0.968 | locus YDR388W, active compounds read low 0.995 | locus YDR392W, strain spt3, active compounds read low 0.918 | locus YDR502C, strain sam2, active compounds read low 0.989 | locus YEL003W, strain gim4, active compounds read low 0.997 | locus YEL037C, strain rad23, active compounds read low 1 | locus YEL061C, strain CIN8 (second series), active compounds read low 0.996 | locus YEL061C, strain CIN8, active compounds read low 0.984 | locus YER002W, strain NOP16, active compounds read low 1.02 | locus YER015W, strain faa2, active compounds read low 1 | locus YER016W, strain bim1, active compounds read low 1 | locus YER110C, active compounds read low 0.999 | locus YER111C, strain swi4, active compounds read low 1 | locus YER155C, strain BEM2 (second series), active compounds read low 0.996 | locus YER155C, strain BEM2, active compounds read low 0.994 | locus YER167W, strain BCK2, active compounds read low 1.01 | locus YFR010W, strain ubp6, active compounds read low 1.01 | locus YGL078C, strain dbp3, active compounds read low 0.979 | locus YGL086W, strain mad1, active compounds read low 1.02 | locus YGL167C, strain pmr1, active compounds read low 1 | locus YGL173C, strain kem1, active compounds read low 1 | locus YGL227W, strain vid30, active compounds read low 0.998 | locus YGL240W, strain doc1, active compounds read low 0.994 | locus YGL248W, strain PDE1, active compounds read low 0.973 | locus YGL253W, strain hxk2, active compounds read low 1 | locus YGR078C, strain PAC10, active compounds read low 0.958 | locus YGR135W, strain pre9, active compounds read low 0.979 | locus YGR229C, strain SMI1, active compounds read low 0.954 and 0.937 | locus YGR252W, strain gcn5, active compounds read low 1.12 | locus YHR013C, strain ard1, active compounds read low 0.969 | locus YHR027C, strain rpn1, active compounds read low 1.01 | locus YHR030C, strain SLT2, active compounds read low 1 and 0.996 | locus YHR079C, strain IRE1 (second series), active compounds read low 1.01 | locus YHR079C, strain IRE1, active compounds read low 0.993 | locus YHR094C, strain hxt1, active compounds read low 0.996 | locus YHR129C, strain ARP1, active compounds read low 0.993 | locus YHR142W, strain chs7, active compounds read low 1.01 | locus YHR200W, strain rpn10, active compounds read low 1.01 | locus YIL066C, strain RNR3, active compounds read low 0.962 | locus YIL073C, strain SPO22, active compounds read low 1.06 | locus YIL125W, strain kgd1, active compounds read low 0.998 | locus YIR030C, strain dcg1, active compounds read low 1.01 | locus YJL092W, strain hpr5, active compounds read low 1 | locus YJL095W, strain BCK1 (second series), active compounds read low 0.997 | locus YJL095W, strain BCK1, active compounds read low 0.963 and 0.978 | locus YJL115W, strain asf1, active compounds read low 1 | locus YJL129C, strain trk1, active compounds read low 0.994 | locus YJL134W, strain LCB3, active compounds read low 0.993 | locus YJL154C, strain vps35, active compounds read low 0.996 | locus YJL164C, strain tpk1, active compounds read low 0.995 | locus YJL166W, strain qcr8, active compounds read low 1.01 | locus YJL168C, strain set2, active compounds read low 0.998 | locus YJL187C, strain SWE1 (second series), active compounds read low 0.943 | locus YJL187C, strain SWE1, active compounds read low 1.01 | locus YJR043C, strain POL32, active compounds read low 1.03 | locus YJR066W, strain TOR1, active compounds read low 0.934
